The whole screen tested about 360,000 compounds, of which about 7,300 (2%) were called active. This is one part of a sample in which actives are shown more often than they occur. Cut-off read from the data, not from the text of the source: active = inhibition above about 50%; inactive = the rest.
assay: inhibitors of TWEAK-Fn14 signaling, primary screen, luciferase reporter cells, uHTS (AID 1159606); settings: TWEAK-stimulated Fn14 reporter cells, luciferase luminescence, 8 h; at 10 µM; active compounds read high

SMILES	inhibition
COc1ccc(-n2ncc3c(N4CCCc5ccccc54)ncnc32)cc1	58.1% (active)
CC(C)c1ccc2c(c1)c(SC(C)(C)C)c(CC(C)(C)C(=O)O)n2Cc1ccc(Cl)cc1	79.3% (active)
CCOCCCN(C)C1CCN(C(=O)c2oc3ccccc3c2NC(=O)Cc2cccc([N+](=O)[O-])c2)CC1	-1.52% (inactive)
Cc1c(NC(=O)c2cc(-c3ccc(Br)cc3)on2)c(=O)n(-c2ccccc2)n1C	10.9% (inactive)
CCCOc1ccc(F)cc1-c1cc(C(=O)Nc2ccc(F)cc2)[nH]n1	37.3% (inactive)
CC1(NC(=O)CCS(=O)(=O)c2ccc(Cl)cc2)CCS(=O)(=O)C1 (stereo unspecified)	17.8% (inactive)
COc1cccc(-c2nc3cc(C)ccc3o2)c1	51.2% (active)
Cc1nn(-c2ccc(F)cc2)c(Cl)c1/C=C(/CCC(=O)O)c1nc2ccccc2s1	-0.77% (inactive)
Cc1ccc(S(=O)(=O)c2nc(NCCCn3ccnc3)sc2Cl)cc1	80.5% (active)
COCCc1nn2c(=O)cc(COC(=O)c3cc(OC)c(OC)c(OC)c3)nc2s1	2.03% (inactive)
Cc1ccc(C)c2[nH]c(=O)c(CCNC(=O)CC(C)C)cc12	-18.2% (inactive)
COC(=O)COc1ccc(S(=O)(=O)N2CCOCC2)cc1	12.7% (inactive)
CCOc1c(Nc2cccc(Cl)c2)c(=O)c1=O	6.24% (inactive)
CCc1nc2ccc(C(=O)Nc3ccc(OC)c(OC)c3)cn2c1N(C)C(=O)c1cccc(OC)c1	-18.4% (inactive)
COc1cc(SC)ccc1C(=O)Nc1nc(C)cs1	102% (active)
CC(C)[C@H](NC(=O)c1ccccc1F)C(=O)Nc1cccc(S(=O)(=O)N2CCOCC2)c1	12.8% (inactive)
O=C(OC1CC2CC1[C@H]1CCCCN1C2=O)N1CCOCC1 (stereo partly specified)	24.2% (inactive)
O=C(NCCOc1ccccc1)c1ccccc1	54.9% (active)
O=C1NC[C@H](CCCCN2C[C@H](Cc3ccc(O)cc3)N(CCc3ccccc3)C(=O)C2=O)N(CCc2ccccc2)C1=O	13.5% (inactive)
Cc1ccc(C)c(N2CCN(C(=O)CCCCCn3c(=S)[nH]c4ccc(N5CCOCC5)cc4c3=O)CC2)c1	88.1% (active)
CCCCCN(C(=O)CCC(=O)OCCOc1ccc(OC)cc1)c1c(N)n(CCCC)c(=O)[nH]c1=O	-5.75% (inactive)
O=[N+]([O-])c1ccc2oc(-c3cccc(O)c3)nc2c1	5.84% (inactive)
CCOc1ccc(Nc2nc(Cl)nc(N3CCN(c4ccc(OC)cc4)CC3)n2)cc1	1.18% (inactive)

SMILES	inhibition
C/C(=N/OC(=O)c1cccc(C(F)(F)F)c1)c1cnccn1	-1.14% (inactive)
CCOC(=O)c1c(C)[nH]c(C)c1S(=O)(=O)NCCCc1ccco1	-7.27% (inactive)
CC(C)(C)n1ncc2c(=O)n(Cc3ccc(Cl)cc3)cnc21	68.2% (active)
COc1ccc(C(=O)Nc2nc(-c3ccc(S(=O)(=O)N4CCOCC4)cc3)cs2)cc1	93.7% (active)
CCOC(=O)CSc1nnc(NC(=O)c2cccc(S(=O)(=O)N3CCCCC3)c2)s1	41.9% (inactive)
COc1ccc(N(C(=O)c2snc(C(N)=O)c2N)C(C(=O)NC2CCCC2)c2ccc(C)o2)c(OC)c1 (stereo unspecified)	22.4% (inactive)
COc1ccccc1N1CCN(C(=O)CCS(=O)(=O)c2ccc3c(c2)NC(=O)C(C)S3)CC1 (stereo unspecified)	21.7% (inactive)
O=C1C2C3C=CC(C4CC34)C2C(=O)N1c1nccs1 (stereo unspecified)	17.6% (inactive)
Cc1cccc(NC(=S)NCCc2ccc(F)cc2)c1C	3.93% (inactive)
CC(C)Oc1ccc(S(=O)(=O)N2CCOCC2)cc1NC(=O)C1CSC2(C)CCC(=O)N12 (stereo unspecified)	-10.2% (inactive)
COc1ccc(C2/C(=C(/O)c3ccccc3)C(=O)C(=O)N2c2ncccn2)cc1OC (stereo unspecified)	5.36% (inactive)
Cc1ccc(-c2nnn(CC(=O)N(Cc3ccco3)C(C(=O)NC(C)(C)C)c3ccncc3)n2)o1 (stereo unspecified)	-9.3% (inactive)
Cc1cc(C(=O)OCC(=O)Nc2ccc(F)c(F)c2)c(C)o1	-6.41% (inactive)
Cc1cccc(N=C2SC(C)CN2C(=O)CN2C(=O)NC3(CCCC3)C2=O)c1 (stereo unspecified)	5.82% (inactive)
Cc1ccc2oc(=O)c3cnn(CC(=O)N4CCCCCC4)c3c2c1	-7.9% (inactive)
O=C(CSC(=S)N1CCOCC1)c1ccccc1	71.9% (active)
O=C(Nc1c(Br)cc2c(c1Br)Cc1cc([N+](=O)[O-])ccc1-2)C(Cl)Cl	-30.1% (inactive)
CCn1c(SCC(=O)Nc2nc(C)cs2)nnc1C(C)NC(=O)c1ccccc1 (stereo unspecified)	-0.58% (inactive)
Cn1c(=O)c2c(nc(Br)n2CCSc2nc3ccccc3o2)n(C)c1=O	7.06% (inactive)
CCc1ccc(-c2nc(SCC(=O)NC3CCCC3)n[nH]2)cc1	66.6% (active)
CCCn1c(N)c(N(CCOC)C(=O)C2CCCC2)c(=O)[nH]c1=O	-6.44% (inactive)
O=C(NCc1cccc(C(F)(F)F)c1)c1ccc2sc(COCCO)nc2c1	-7.3% (inactive)
CC1(C)CC(=O)C2=C(C1)N=C1SCCC(=O)N1C2c1ccc(C(F)(F)F)cc1 (stereo unspecified)	1.88% (inactive)

SMILES	inhibition
O=C(Cn1cnc2cc([N+](=O)[O-])ccc2c1=O)NC(=O)NCc1ccccc1	-1.13% (inactive)
N#Cc1ccsc1NC(=O)CN1CCCCC1	-0.37% (inactive)
Clc1cccc(Cc2c(-c3cccc(Cl)c3)nc3ccc(Cl)cn23)c1	-8.97% (inactive)
CCNC(=S)Nc1ccc2c(c1)c(=O)n(C)n2Cc1ccc(Cl)cc1	10.2% (inactive)
O=C(CSc1cccc2cccnc12)N/N=C/c1cccnc1	73.4% (active)
CC1CN(C(=O)CN2C(=O)NC(C)(c3ccccc3)C2=O)CC(C)O1 (stereo unspecified)	0.1% (inactive)
COc1ccc(/C=N/Nc2ccccc2C(=O)O)cc1	57% (active)
CCN(CC(=O)NC1CCS(=O)(=O)C1)c1nc(-c2cccnc2)nc2ccccc12 (stereo unspecified)	0.56% (inactive)
O=C(COC(=O)C1CCCO1)Nc1nc(-c2ccc(F)cc2)cs1 (stereo unspecified)	-21.9% (inactive)
CC(=O)c1cccc(NC(=O)C2CCN(C(=O)c3ccccc3Cl)CC2)c1	-5.45% (inactive)
O=C(NCc1ccc2c(c1)OCO2)c1cc([N+](=O)[O-])ccc1N1CCOCC1	9.16% (inactive)
CC(=O)Nc1ccc(S(=O)(=O)N2CCCC2C(=O)O)cc1 (stereo unspecified)	0.16% (inactive)
Clc1ccc(-c2cc(-c3ccccn3)on2)c(Cl)c1	83.2% (active)
Nc1ccccc1-c1nc2ccncc2[nH]1	-11.5% (inactive)
CC(C)c1ccc(/C=C2\NC(=O)NC2=O)cc1	18.4% (inactive)
O=C(c1c(Cl)cccc1Cl)N1CCN(c2cccc3[nH]ccc23)CC1	-30.3% (inactive)
COc1cccc(CNC(=O)[C@@H]2CCCN2C(=O)[C@@H]2CCCN2C(=O)c2ccccc2)c1	17.3% (inactive)
COC(=O)Cc1[nH]n(-c2nc3ccccc3s2)c(=O)c1C(C)=Nc1ccc(OC)cc1	101% (active)
CCC1(C)NC(=O)N(CC(=O)N2CCN(c3cccc(Cl)c3)CC2)C1=O (stereo unspecified)	5.53% (inactive)
CCCc1ccc(S(=O)(=O)N2CCN(C(=O)c3cc(C)on3)CC2)cc1	23.6% (inactive)
Cc1ccc(-n2c(C)cc(C(=O)CN3C(=O)C(=O)N(C4CCCC4)C3=O)c2C)cc1	40.7% (inactive)
COc1ccc(CNC(=O)c2cc(C(=O)C3CC3)c[nH]2)cc1	-10.9% (inactive)
O=C(O)c1ccccc1CSc1nc2ccccc2s1	53.1% (active)

SMILES	inhibition
COc1ccc2c(c1)c(=Cc1ccc(N(C)C)cc1)c1cc(-c3ccccc3)[n+](C)n12	100% (active)
OCCNc1nc(Nc2ccc(Cl)c(Cl)c2)nc2ccccc12	84.3% (active)
CCOc1ccc(-n2c(SC(C)C(=O)OC)nc3c(c2=O)SCC3)cc1 (stereo unspecified)	1.38% (inactive)
Cc1cc(C)cc(C(=O)OCC(=O)NCCNC(=O)COC(=O)c2cc(C)cc(C)c2)c1	-2.52% (inactive)
CSc1ncccc1C(=O)Nc1ccc(C)cn1	1.24% (inactive)
COc1ccc(-c2csc(Nc3ccccn3)n2)cc1	68.4% (active)
CCc1ccc(NC(=O)Nc2ccncc2)cc1	-5.44% (inactive)
Cc1nc(CNS(=O)(=O)c2ccc(Oc3ccccc3)cc2)cs1	23.5% (inactive)
CC(C)CNC(=O)C1(C)CCCN1C(=O)CSc1ccccc1 (stereo unspecified)	24.6% (inactive)
CCN(CC)CCn1c(=S)[nH]c2ncccc2c1=O	11.7% (inactive)
COc1ccc2[nH]c3c(c2c1)CCN1C(=O)C(CC(=O)NCCCN(C)C)C[C@H](C(=O)N2CCOCC2)[C@@]31CCC1CCCC1 (stereo partly specified)	-4.84% (inactive)
Cc1ccccc1NC(=S)NC(=O)Cc1ccc(Cl)cc1	9.93% (inactive)
COc1ccccc1C(=O)NC(=S)NC12CC3CC(CC(C3)C1)C2	0.54% (inactive)
CN(C)CCn1c2c(c(SCC(=O)Nc3ccccc3C(F)(F)F)nc1=O)CCCC2	-2.47% (inactive)
CCCCn1nnnc1C(c1ccccc1)N1CCN(c2ccccc2OC)CC1 (stereo unspecified)	-11.6% (inactive)
Cc1ccc(NC(=O)NC(=O)c2ccccc2)cc1F	-37.5% (inactive)
S=C(c1ccc(-c2ccccc2)o1)N1CCCCC1	-8.48% (inactive)
CC1(C(=O)NCc2cccc3ccccc23)CCN1Cc1ccc(-c2ccccc2)o1 (stereo unspecified)	7.77% (inactive)
CC1(C(=O)Nc2ccc3c(c2)OCCO3)CCN1C(=O)Cc1cc(F)ccc1F (stereo unspecified)	-3.09% (inactive)
O=C(OCC(=O)N1CCCCCC1)c1ccc(Br)c(S(=O)(=O)N2CCOCC2)c1	-3.85% (inactive)
CCc1ccc(NC(=O)C(=O)NNC(=O)c2cccs2)cc1	-12.2% (inactive)
CCOC(=O)c1cc(-c2sc(NC(=O)c3ccccc3)nc2C)n(CCO)n1	-0.09% (inactive)

From PubChem BioAssay AID1159606 (Sanford-Burnham Center for Chemical Genomics, 2016)
